Source: PubChem BioAssay AID2544 (Sanford-Burnham Center for Chemical Genomics, 2010)
In all, about 330,000 compounds went through this assay and about 390 (0.12%) were called active. Many of the other results were omitted from the sample, so actives are more common in it than they were. Values without a mark were called inactive.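 How the source made its calls: active means inhibition reaching a set limit with compound at 10 µM in the primary screen (cut at about 35% in these data); inactive means the rest.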

Each compound was assayed against Intestinal-type alkaline phosphatase (Homo sapiens) (UniProt P09923) (assay: blockers of intestinal alkaline phosphatase activity – biochemical, luminescence, uHTS, primary screen (AID 2544;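 further: plate controls were DMSO wells with enzyme for no effect and no-enzyme buffer wells for full effect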)). Details: purified IAP, CDP-Star luminescence, 30 min; at 10 µM; hits give high values.
Intestinal-type alkaline phosphatase (Homo sapiens), sequence (P09923 whole entry, looked up): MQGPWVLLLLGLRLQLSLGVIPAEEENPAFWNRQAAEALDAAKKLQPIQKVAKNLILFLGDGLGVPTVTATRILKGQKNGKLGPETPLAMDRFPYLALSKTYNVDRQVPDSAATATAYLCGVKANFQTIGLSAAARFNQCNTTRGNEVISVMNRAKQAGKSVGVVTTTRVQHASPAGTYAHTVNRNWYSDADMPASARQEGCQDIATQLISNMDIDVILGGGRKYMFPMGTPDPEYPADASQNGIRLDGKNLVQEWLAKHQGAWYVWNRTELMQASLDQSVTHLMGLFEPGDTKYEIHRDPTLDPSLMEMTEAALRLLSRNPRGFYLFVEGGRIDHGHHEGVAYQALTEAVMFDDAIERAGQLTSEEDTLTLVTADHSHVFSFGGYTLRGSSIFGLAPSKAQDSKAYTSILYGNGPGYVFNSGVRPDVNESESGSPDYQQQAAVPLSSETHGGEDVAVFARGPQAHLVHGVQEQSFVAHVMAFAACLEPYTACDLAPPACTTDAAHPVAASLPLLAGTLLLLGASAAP

| SMILES | inhibition |
| --- | --- |
| C/C(Cc1ccccc1)=N\NC(=O)CNC(=O)c1ccc2c(c1)OCCO2 | 1.8% |
| Cc1noc(C)c1COc1ccccc1C(=O)N(C)CC(=O)Nc1cccc(F)c1 | -9.4% |
| CCc1c(C)nc(N)n2c(SCC(=O)NC3CCCCC3)nnc12 | -2.5% |
| COCCNC(=O)/C(C#N)=C/c1nc(N(C)C)n(-c2ccc(F)cc2)c1Cl | 8.4% |
| COc1ccc(CNC(=O)c2c[nH]c3c(OC)cc(OC)cc3c2=O)cc1 | -24.3% |
| O=C(CC(Cc1ccccc1)C(=O)O)NCCc1ccc2c(c1)OCO2 (stereo not given) | -65.3% |
| O=C(CSc1nnc(CNC(=O)c2ccc(F)cc2)o1)Nc1ccc2c(c1)OCO2 | -13.1% |
| CCN(CC(=O)NCc1ccc(Cl)cc1)C(=O)c1c(C)noc1C | -14.3% |
| Cc1ccc(N=C2SCCCN2C(=O)c2cccc(N3C(=O)CCC3=O)c2)cc1Cl | -21.5% |
| CCC(C)N(C(=O)COC(=O)C1C(C(=O)OC)=C(C)NC(C)=C1C(=O)OC)C1CCS(=O)(=O)C1 (stereo not given) | -1.2% |
| CN(CC(=O)Nc1cccc(F)c1)C(=O)C1CC(=O)N(CCc2ccccc2)C1 (stereo not given) | 2.5% |
| CC(=O)Nc1ccc(S(=O)(=O)N2CCN(S(=O)(=O)c3cccs3)CC2)cc1 | 1.1% |
| N#Cc1c(-c2ccc(F)cc2)cc(C2CC2)nc1SCC(=O)c1cccs1 | 10.2% |
| Cc1sc2ncn(CC(=O)NCCN(C)C)c(=O)c2c1S(=O)(=O)N1CCC(C)CC1 | 10.2% |
| O=C(NCc1ccc2c(c1)OCO2)C1CCCN(S(=O)(=O)c2cccs2)C1 (stereo not given) | 17.9% |
| COC(=O)c1ccc(COC(=O)c2cnccn2)cc1 | 21.3% |
| CCOC(=O)c1ccc(NC(=O)CCn2c(=O)oc3ccccc32)cc1 | -9.6% |
| CC1CN/C(=C\C(=O)c2ccc(Br)cc2)C(=O)N1 (stereo not given) | -17% |
| Cc1ccc(S(=O)(=O)Nc2ccc(F)c(S(=O)(=O)N3CCOCC3)c2)cc1 | -6.7% |
| CC(=O)c1ccc(NC(=O)C2CCCN2S(=O)(=O)c2cccs2)cc1 (stereo not given) | 37.2% (active) |
| CCC(=O)c1ccc(OCC(=O)OCC(=O)NC2CCCCCC2)cc1 | 8.3% |
| COc1cccc(CNS(=O)(=O)c2ccc3c(c2)CC(C)N3C(=O)C2CCC2)c1 (stereo not given) | 4.9% |
| O=c1[nH]c(/C=C\c2cccc(C(F)(F)F)c2)nc(O)c1[N+](=O)[O-] | -10.6% |
| Cc1csc(NC(=O)CSc2nc(=O)n(CCCN(C)C)c3c2CCC3)n1 | 6.4% |
| NS(=O)(=O)c1cccc(NC(=O)COC(=O)/C=C/c2ccco2)c1 | 5.2% |
